The panel holds about 83,000 compounds, 20% with a hit somewhere; the sample as a whole holds those more often.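 Note: values are percent growth. 100 is the growth of untreated cells, values between 100 and 0 indicate rising inhibition; between -100 and 0 indicates cell death.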 A number with no mark means an inactive call. Active and inactive are the calls of the source. How the source made its calls: active means growth percent below 10; inactive means the rest.

Test systems include RPMI-8226 leukemia; OVCAR-8 ovarian; OVCAR-5 ovarian; OVCAR-4 ovarian; SK-OV-3 ovarian; IGROV1 ovarian; OVCAR-3 ovarian; HS 578T breast; NCI/ADR-RES ovarian; T-47D breast; BT-549 breast; MDA-MB-435 melanoma; SW-620 colon; MCF7 breast; HCT-116 colon; HCC-2998 colon; KM12 colon.
Assay in all cases: NCI-60 one-dose screen, 48 h (100 = growth as untreated, 0 = no growth, -100 = all killed)
Conditions in all cases: 10 µM

In the case of `COc1cc(Cl)cc(-c2nn(-c3cccc(NC(=O)c4ccc(N5CCOCC5)c(C(F)(F)F)c4)c3)cc2-c2ccncc2)c1`, the growth is 25.2% in the test with RPMI-8226 leukemia; 42.1% in the test on OVCAR-8 ovarian; 78.4% with OVCAR-5 ovarian; 67.9% with OVCAR-4 ovarian; 75.7% with SK-OV-3 ovarian; 96.5% in the test with IGROV1 ovarian. Further, the growth with OVCAR-3 ovarian was 69.4%; with HS 578T breast, 40.7%; with NCI/ADR-RES ovarian, 46.1%; with T-47D breast, 49.2%; with BT-549 breast, 73%; in the test on MDA-MB-435 melanoma, 63.4%. In addition, the growth with SW-620 colon is 69.2%; with MCF7 breast, 45.3%; with HCT-116 colon, 47.7%; in the test with HCC-2998 colon, 52.3%; in the test on KM12 colon, 38.4%.

For the compound `CCOC(=O)c1ccc(NC(=O)Nc2ncc(Cl)cc2Cl)cc1`, the growth is 94.5% in the test on RPMI-8226 leukemia; 97.7% in the test with OVCAR-8 ovarian; 101% in the test on OVCAR-5 ovarian; 104% with OVCAR-4 ovarian; 100% in the test on SK-OV-3 ovarian; 115% in the test on IGROV1 ovarian. Further, the growth is 150% in the test with OVCAR-3 ovarian; 132% with HS 578T breast; 101% in the test on NCI/ADR-RES ovarian; 73.4% with T-47D breast; 106% with BT-549 breast; 90.8% in the test on MDA-MB-435 melanoma. Besides, the growth is 102% with SW-620 colon; 97.8% in the test on MCF7 breast; 83.9% in the test on HCT-116 colon; 96.2% with HCC-2998 colon; 102% in the test with KM12 colon.

For `O=C(c1ccc(Cl)cc1Cl)N1CCOCC1`, the growth in the test with RPMI-8226 leukemia was 95.9%; in the test on OVCAR-8 ovarian, 104%; with OVCAR-5 ovarian, 96%; with OVCAR-4 ovarian, 98.9%; in the test with SK-OV-3 ovarian it was 98.5%; with IGROV1 ovarian, 105%. For the same compound, the growth was 109% in the test on OVCAR-3 ovarian; 107% in the test on HS 578T breast; 96.5% in the test with NCI/ADR-RES ovarian; 92.3% with T-47D breast; 92.3% in the test with BT-549 breast; 104% in the test on MDA-MB-435 melanoma. The growth with SW-620 colon was 102%; in the test on MCF7 breast, 97.6%; in the test on HCT-116 colon it was 93.8%; with HCC-2998 colon, 106%; in the test with KM12 colon, 110%.

`CNc1ncc(-c2ccc(C(F)(F)F)cc2)c(NC2CCCCCC2)n1`: the growth in the test with RPMI-8226 leukemia is 32.1%; in the test with OVCAR-8 ovarian, 84.2%; in the test with OVCAR-5 ovarian it was 88.8%; in the test on OVCAR-4 ovarian, 70.1%; in the test with SK-OV-3 ovarian, 83%; in the test on IGROV1 ovarian, 63.9%. In addition, the growth was 78.2% with OVCAR-3 ovarian; 99.6% in the test with HS 578T breast; 65.2% with NCI/ADR-RES ovarian; 45.8% with T-47D breast; 90.9% in the test with BT-549 breast; 89.8% with MDA-MB-435 melanoma. For the same compound, the growth in the test with SW-620 colon is 77.4%; in the test with MCF7 breast, 67.6%; with HCT-116 colon, 56%; in the test with HCC-2998 colon, 91.1%; in the test on KM12 colon, 74.1%.

With `CCOCC(=O)C(C#N)c1ccc(Cl)c(Cl)c1` (stereo unspecified), the growth in the test with RPMI-8226 leukemia is 88.9%; in the test on OVCAR-8 ovarian it was 101%; with OVCAR-5 ovarian, 96.6%; with OVCAR-4 ovarian, 91.3%; in the test on SK-OV-3 ovarian it was 100%; in the test on IGROV1 ovarian, 101%. The growth in the test with OVCAR-3 ovarian is 110%; in the test on HS 578T breast it was 100%; with NCI/ADR-RES ovarian, 115%; with T-47D breast, 124%; with BT-549 breast, 104%; in the test on MDA-MB-435 melanoma it was 92.8%. Besides, the growth was 102% with SW-620 colon; 92.2% with MCF7 breast; 105% in the test with HCT-116 colon; 106% in the test with HCC-2998 colon; 107% with KM12 colon.

Turning to `COc1ccc2c(c1)-c1c(c3cc(OC)ccc3n(CCN(C)C)c1=O)C2=O`, the growth in the test with RPMI-8226 leukemia is -14.9% (active); in the test with OVCAR-8 ovarian, 4.46% (active); in the test with OVCAR-5 ovarian, 46.3%; with OVCAR-4 ovarian, -28.3% (active); with SK-OV-3 ovarian, 28.7%; in the test with IGROV1 ovarian, -25.6% (active). Also, the growth in the test with OVCAR-3 ovarian is 6.8% (active); in the test with HS 578T breast it was 25.7%; in the test on NCI/ADR-RES ovarian it was -1.87% (active); with T-47D breast, 63.8%; in the test with BT-549 breast, 64.2%; in the test with MDA-MB-435 melanoma, 21.8%. For the same compound, the growth with SW-620 colon was -8.7% (active); in the test on MCF7 breast, -0.273% (active); in the test on HCT-116 colon, -21.2% (active); with HCC-2998 colon it was 34.9%; with KM12 colon it was 8.92% (active).

As for `Nc1c(C(=O)Nc2cccc(F)c2)sc2nc3c(cc12)C(=O)CCC3`, the growth in the test on RPMI-8226 leukemia was 43.1%; with OVCAR-8 ovarian, 63.9%; in the test on OVCAR-5 ovarian, 38.2%; in the test with OVCAR-4 ovarian it was 57.8%; in the test with SK-OV-3 ovarian, 25.6%; with IGROV1 ovarian, 44.1%. For the same compound, the growth in the test on OVCAR-3 ovarian is -3.4% (active); with HS 578T breast, 29.3%; with NCI/ADR-RES ovarian, 13.3%; with T-47D breast, 42.6%; with BT-549 breast it was 48.4%; with MDA-MB-435 melanoma it was -43.8% (active). Also, the growth was 31.1% in the test on SW-620 colon; 11.9% with MCF7 breast; 29% in the test with HCT-116 colon; 23.4% in the test on HCC-2998 colon; 28.9% with KM12 colon.

Consider `COc1ccc(Oc2nc(NC3CCCC3)nc(Sc3ccc(OC)cc3)n2)cc1`, for which the growth is 63.7% in the test on RPMI-8226 leukemia; 65.4% with OVCAR-8 ovarian; 91.1% in the test with OVCAR-5 ovarian; 74.3% with OVCAR-4 ovarian; 82.8% in the test on SK-OV-3 ovarian; 64.9% in the test with IGROV1 ovarian. Also, the growth with OVCAR-3 ovarian is 77.1%; in the test on HS 578T breast, 83.8%; in the test with NCI/ADR-RES ovarian, 66.2%; with T-47D breast it was 55.9%; with BT-549 breast, 91.9%; with MDA-MB-435 melanoma, 89%. The growth is 87.9% in the test with SW-620 colon; 69.3% in the test on MCF7 breast; 45.1% in the test on HCT-116 colon; 98.8% in the test on HCC-2998 colon; 83.9% in the test on KM12 colon.

For the origin of these results see PubChem BioAssay (NCI).
